Screening data (PubChem BioAssay)
MLLE-PAM2 inh: inhibitors of microRNA-mediated deadenylation, human PABP1 MLLE binding. GST-MLLE / FITC-PAM2 fluorescence polarization. AID 588489. inhibition, % at 20 µM. hit rate 0.36% among 360,000; in the data active = inhibition above about 35%, passing the limit was not always enough
eIF4H inh: inhibitors of RNA binding by human eIF4H; Q15056; hit rate 0.94% among 290,000; inhibition, % at 35 µM; eIF4H fluorescence polarization binding assay;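 note: calls also rest on retests at 20 µM and on dose response follow-up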
PERK inhibitor: inhibitors of human PERK kinase. inhibition, % at 5.6 µM. Q9NZJ5. hit rate 0.17% among 220,000. CHO PERK-DD fusion, SEAP luminescence translation reporter;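 active = inhibition above the mean inhibition of all tested compounds plus 3 SD, set separately per screening campaign, cut at about 2.9% in these data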;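 note: PERK kinase domain activated by AP20187 dimerizer at 100 nM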
PABP polyA inh: PABP-poly(A) binding inhibition; P11940; PABP-poly(A) RNA binding, fluorescence polarization; calls only at 35 µM; hit rate 1% among 290,000; AID 2014;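 note: calls also rest on retests at 20 µM and on dose response follow-up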
eIF4E-4G inh: inhibitors of eIF4E and eIF4G interaction in translation initiation; P63073+Q04637; TR-FRET eIF4E-eIF4GI(517-606) binding, 2 h; inhibition, % at 21.7 µM; hit rate 0.37% among 220,000;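 active = inhibition above about 30%, limit read from the data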
Each line names hits and unclear results; the compound was inactive in the other large screens; [ ] = dose if it differs, or a comment. Most compounds without a hit are left out; they make up all but 1.6% or so of the library. Unless noted, the rule behind the calls is not given here.

Cc1ccc(C(=O)NCCCNCCCN(C)C)cn1	eIF4H inh 68, PABP polyA inh active
COc1ccc(OC)c(S(=O)(=O)N2CCN(c3ncccn3)CC2)c1	none (no result: PERK inhibitor, eIF4E-4G inh)
O=C(Cc1ccc(F)cc1)c1ccc(O)cc1O	eIF4H inh 75, PABP polyA inh active
CCOc1ccc(Nc2nc(Cc3nnc(SCC(=O)O)o3)cs2)cc1	eIF4H inh 48
O=C(N/N=C/c1ccc(-c2ccc(Cl)c(C(=O)O)c2)o1)c1cc2c(ccc3ccccc32)o1	eIF4H inh 76, PABP polyA inh active
O=C(CSc1nc2ccccc2c2c1CCCC2)N1CCOCC1	none (no result: PERK inhibitor, eIF4E-4G inh)
O=C(CN1C(=O)c2ccccc2S1(=O)=O)NCCc1ccc(F)cc1	none (no result: eIF4H inh, PERK inhibitor, PABP polyA inh, eIF4E-4G inh)
CCOC(=O)c1cccc(NC(=O)C2CCCN(c3nnc(N4CCCC4=O)s3)C2)c1 (centres undefined)	none (no result: PERK inhibitor, eIF4E-4G inh)
CSc1ccccc1-c1nc(-c2ccncc2)no1	none (no result: PERK inhibitor, eIF4E-4G inh)
O=c1cnnc(N/N=C/c2cccs2)[nH]1	PERK inhibitor 4.0
CN1C2C=C3C(C#N)=C(N)C(C#N)(C#N)[C@@H](c4ccsc4)[C@@H]3C1CC2 (some centres undefined)	eIF4H inh 65.6, PABP polyA inh active (no result: MLLE-PAM2 inh)
S=c1[nH]c2ccccc2o1	none
COC(=O)CCCC1=CC2=C(c3ccccc3)C(=O)C(C)(OC(=O)C3CCCC3)C(=O)C2=CN1CCc1ccccn1 (centres undefined)	none (no result: PERK inhibitor)
CN(C)CCCNC(=O)c1ccc(=O)[nH]n1	eIF4H inh 91, PABP polyA inh active
COCc1cc(=O)[nH]c(SCCS(=O)(=O)c2ccc(C)cc2)n1	none
O=C1NN(c2ccc(Cl)c(Cl)c2)C(=O)/C1=C/c1ccc(-c2ccccc2C(=O)O)o1	eIF4H inh 40, PABP polyA inh active (no result: PERK inhibitor, eIF4E-4G inh)
O=C(O)c1cccc(NC(=S)NC(=O)c2cccc(OCc3ccccc3)c2)c1	MLLE-PAM2 inh 40 (no result: PERK inhibitor, eIF4E-4G inh)
N#C/C(=C\c1cccc(O)c1)c1nc2ccccc2o1	none
Cc1cccc2nc(COc3ccc(Cl)c4cccnc34)cn12	none
Cc1cc(C(=O)O)ccc1-c1ccc(/C=C2\NC(=O)N(Cc3ccc(F)cc3)C2=O)o1	eIF4H inh 81, PABP polyA inh active
CCN1CCN(c2cc(N3CCN(C(=O)c4ccco4)CC3)c3c4c(onc24)-c2ccccc2C3=O)CC1	eIF4H inh 94, PABP polyA inh active (no result: PERK inhibitor, eIF4E-4G inh)
CCCCCC(=O)N1C[C@H](O)[C@@H](n2cc(COC(=O)c3ccccc3)nn2)C[C@@H]1c1ccc(Cl)cc1	none (no result: eIF4H inh, PERK inhibitor, PABP polyA inh, eIF4E-4G inh)
O=C(O)c1ccccc1Nc1cc(Cl)c2nonc2c1[N+](=O)[O-]	MLLE-PAM2 inh 42 (no result: PERK inhibitor, eIF4E-4G inh)
Nc1ccc2oc3ccc(N)cc3c(=O)c2c1	eIF4H inh 79.0, PABP polyA inh active (no result: eIF4E-4G inh)
CN(C(=O)COC(=O)CSc1ccc([N+](=O)[O-])cc1)c1ccccc1	none (no result: eIF4H inh, PERK inhibitor, PABP polyA inh, eIF4E-4G inh)
O=C1CS/C(=N\N=C\c2ccco2)N1c1ccccc1	eIF4H inh 85.0, PABP polyA inh active
CCN(CC)S(=O)(=O)c1ccc(Cl)c(C(=O)Oc2cccnc2)c1	eIF4E-4G inh 57.6
CC(C(=O)NC1CCCCCC1)c1ccc([N+](=O)[O-])cc1 (centres undefined)	none (no result: PERK inhibitor, eIF4E-4G inh)
Cc1ccc(S(=O)(=O)/N=C2/NC(=O)/C(=C\c3ccccc3)S2)cc1	none (no result: eIF4H inh, PERK inhibitor, PABP polyA inh, eIF4E-4G inh)
CC(C)CNS(=O)(=O)c1ccc(CCC(=O)NCCc2ccccc2)cc1	none (no result: PERK inhibitor, eIF4E-4G inh)
CCn1c(SCC(=O)NC(=O)NCc2ccco2)nc2sc(C)c(C)c2c1=O	eIF4H inh 82, PABP polyA inh active
CCN(C(=O)C(C)N1C(=O)/C(=C/c2ccco2)SC1=S)C1CCS(=O)(=O)C1 (centres undefined)	eIF4H inh 54, PABP polyA inh active (no result: PERK inhibitor, eIF4E-4G inh)
Cc1cc(/C=C2/C(=N)N3C(c4ccccc4)=CSC3=NC2=O)c(C)n1-c1ccccc1	eIF4H inh 90, PABP polyA inh active
Cc1cc(C)c2cc3c(ccn3C3OC[C@H](O)[C@H](O)[C@H]3O)cc2n1 (some centres undefined)	MLLE-PAM2 inh 49, eIF4H inh 33, PABP polyA inh active
O=C(CCS(=O)(=O)c1ccccc1)N1CCN(c2ccccc2)CC1	none (no result: PERK inhibitor, eIF4E-4G inh)
Nc1cc(Nc2ccccc2)c2nonc2c1[N+](=O)[O-]	MLLE-PAM2 inh 56 (no result: PERK inhibitor, eIF4E-4G inh)
CCOC(=O)C1Nc2ccc(C(=O)O)cc2C2C=CCC12 (centres undefined)	MLLE-PAM2 inh 50, eIF4H inh 96, PABP polyA inh active (no result: PERK inhibitor, eIF4E-4G inh)
N#C/C(=C\c1ccc(OC(=O)c2ccc(Br)s2)cc1)c1nc2ccccc2[nH]1	eIF4E-4G inh 34
CCN(C(=O)c1ccc(S(=O)(=O)N2CCOCC2)cc1)C1CCS(=O)(=O)C1 (centres undefined)	none (no result: eIF4H inh, PERK inhibitor, PABP polyA inh, eIF4E-4G inh)
COc1ccc(CCNC(=O)Cn2cnc3ccccc3c2=O)cc1OC	none
Cc1ccc(CCNC(=O)Cc2ccc(NC3=NC4CS(=O)(=O)CC4S3)cc2)cc1 (centres undefined)	none (no result: PERK inhibitor, eIF4E-4G inh)
O=C(c1ccccc1F)N1CCN=C1SCc1cccnc1	none
COc1ccc(NC(=S)NC(=O)c2ccccc2)cn1	MLLE-PAM2 inh 42 (no result: PERK inhibitor, eIF4E-4G inh)
O=C1/C(=C/c2ccco2)SC(=S)N1C1CCS(=O)(=O)C1 (centres undefined)	PABP polyA inh active
COc1cccc(CN(CCC(C)C)S(=O)(=O)c2cc(Br)ccc2Br)c1	none (no result: eIF4H inh, PERK inhibitor, PABP polyA inh, eIF4E-4G inh)
COc1ccccc1NNC(=O)c1cc(C(C)(C)C)nn1Cc1ccccc1	none
CC(=NO)c1cc(Br)c2cccc3c2c1CC3	none (no result: eIF4H inh, PERK inhibitor, PABP polyA inh, eIF4E-4G inh)
CCOc1ccc(/C=C2/Sc3ccc(C(=O)N4CCOCC4)cc3N(C)C2=O)cc1OC	none (no result: PERK inhibitor, eIF4E-4G inh)
O=C(/C=C/c1c(F)cccc1Cl)c1ccc(O)cc1	none
O=C(COC(=O)c1cc(S(=O)(=O)Nc2ccccc2Cl)ccc1O)Nc1ccc(F)c(F)c1F	none (no result: eIF4H inh, PERK inhibitor, PABP polyA inh, eIF4E-4G inh)
COc1ccc(N(CC(=O)NCCSCc2ccc(Cl)cc2)S(C)(=O)=O)cc1Cl	none (no result: PERK inhibitor, eIF4E-4G inh)
COC(=O)N/N=C(C)\C=C\c1ccco1	none
O=C(COC(=O)c1ccc(Br)o1)NCCc1ccccc1	none
CNC(=O)NC(=O)COC(=O)/C=C/c1cccc(Br)c1	none
O=C(O)CCN1C(=O)/C(=C\c2ccc(-c3nc4ccccc4s3)o2)SC1=S	eIF4H inh 101, PABP polyA inh active
O=[N+]([O-])c1ccc(C(=S)N2CCCC2)cc1	none
COCCN(C(=O)CSc1ccc2c(c1)OCCO2)c1c(N)n(CC(C)C)c(=O)[nH]c1=O	MLLE-PAM2 inh 42 (no result: eIF4H inh, PERK inhibitor, PABP polyA inh, eIF4E-4G inh)
CCOc1ccccc1-n1nnnc1SCC(=O)NC(=O)NCc1ccco1	eIF4H inh 61, PABP polyA inh active
COc1cc(C(=O)NN=Cc2ccc(N(C)C)cc2)cc(OC)c1OC	none (no result: eIF4H inh, PERK inhibitor, PABP polyA inh, eIF4E-4G inh)
C[n+]1ccccc1/C=C/c1ccccc1Cl	eIF4H inh 79, PABP polyA inh active (no result: PERK inhibitor, eIF4E-4G inh)
c1ccc2c(c1)CCCN2c1nc2ccccc2n2cnnc12	eIF4H inh 80, PABP polyA inh active
C/C(=N\NC1=N[C@H]2CS(=O)(=O)C[C@H]2S1)c1ccccc1	PERK inhibitor 3.3
CCC12OC(=N)C(C#N)(C1C)C(C#N)(C#N)C(c1ccccc1)O2 (centres undefined)	eIF4H inh inconclusive, PABP polyA inh active
